Screens: PubChem, several laboratories
Only some compounds are listed: those with a hit (about 6.9% of all), similar ones and a draw of the others.
Mdm2 MdmX PPI = human Mdm2/MdmX binding inhibition. SaOS-2 split-luciferase Mdm2/MdmX complementation, luminescence. inhibition, % at 8 µM. 330,000 tested, 3% active. AID 485346;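 active means inhibition of at least 50% at 8 µM in the primary screen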
Target sequence (O15151 whole entry, looked up): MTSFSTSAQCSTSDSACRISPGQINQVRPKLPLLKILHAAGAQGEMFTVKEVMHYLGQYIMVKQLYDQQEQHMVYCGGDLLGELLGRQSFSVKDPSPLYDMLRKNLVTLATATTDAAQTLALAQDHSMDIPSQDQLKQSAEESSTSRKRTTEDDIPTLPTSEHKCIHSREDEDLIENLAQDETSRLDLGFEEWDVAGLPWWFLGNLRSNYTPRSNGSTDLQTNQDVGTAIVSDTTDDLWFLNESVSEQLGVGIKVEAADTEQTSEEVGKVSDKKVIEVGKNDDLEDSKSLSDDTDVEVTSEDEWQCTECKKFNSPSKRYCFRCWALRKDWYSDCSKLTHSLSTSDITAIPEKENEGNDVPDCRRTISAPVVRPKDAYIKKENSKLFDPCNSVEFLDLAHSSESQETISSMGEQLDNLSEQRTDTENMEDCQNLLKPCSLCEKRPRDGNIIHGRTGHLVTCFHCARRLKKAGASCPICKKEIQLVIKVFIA
Target sequence (Q00987 whole entry, looked up): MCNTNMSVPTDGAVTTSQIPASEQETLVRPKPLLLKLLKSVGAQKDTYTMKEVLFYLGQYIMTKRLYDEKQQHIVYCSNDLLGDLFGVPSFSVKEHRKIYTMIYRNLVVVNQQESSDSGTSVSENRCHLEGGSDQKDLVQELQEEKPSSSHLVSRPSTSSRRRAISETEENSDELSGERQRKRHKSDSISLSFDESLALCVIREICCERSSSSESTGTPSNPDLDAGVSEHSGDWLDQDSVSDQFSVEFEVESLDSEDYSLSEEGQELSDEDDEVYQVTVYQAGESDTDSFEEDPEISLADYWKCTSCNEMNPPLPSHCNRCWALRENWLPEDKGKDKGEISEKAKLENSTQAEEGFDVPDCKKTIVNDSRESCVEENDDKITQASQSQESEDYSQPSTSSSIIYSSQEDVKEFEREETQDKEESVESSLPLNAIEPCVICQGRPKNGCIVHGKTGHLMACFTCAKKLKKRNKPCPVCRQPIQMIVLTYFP
SKKanGAS inh = SKKanGAS growth inhibition; S. pyogenes SKKanGAS, kanamycin growth, BacTiter-Glo, 6 h; inhibition, % at 7.5 µM; 300,000 tested, 1.3% active; AID 1662;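 active means mean replicate score, as percent of positive control median, at least 50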;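 further: strain carries kanamycin resistance gene driven by streptokinase promoter and grows in 40 µg/ml kanamycin; loss of luminescence reflects streptokinase promoter inhibition or plain growth inhibition; 0% = median of DMSO wells and 100% = positive control at its reference dose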
Beta apoptosis = beta cell apoptosis inhibition; INS-1E cytokine-induced death, ATP luminescence, 48 h; percent of positive-control rescue, neutral wells zero; protection from apoptosis, % (test concentration not listed); 300,000 tested, 0.8% active;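 active means Every replicate reaches about 75%, or at least half do and their mean reaches it too, limit read from the data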;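 further: 0% = cytokine-treated negative control wells and 100% = positive control rescue; higher means more ATP so stronger rescue from cytokine killing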
MPTP block = blocks calcium-induced mitochondrial swelling | inhibition, % at 10 µM | isolated mouse mitochondria, Ca2+ swelling absorbance, 30 min | 360,000 tested, 1.4% active;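 active means inhibition of 50% or more, scaled per plate between neutral and stimulator controls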;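 further: 0% = DMSO wells given calcium and 100% = 1 mM EGTA wells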
CSC inhib = cancer stem cell inhibition; cancer stem cell-like cells viability, luminescence; inhibition, % at 7.5 µM; 300,000 tested, 1.1% active; in the data active means inhibition above about 75%; tested in HMLE shEcad cells
GRIN3A LBD mod = modulates the human NR3A ligand-binding domain | 340,000 tested, 2.5% active | Tm shift relative to glycine control, % at 25 µM | NR3A LBD differential scanning fluorimetry, Tm shift; 0% = protein alone, 100% = glycine-bound protein;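 active means melting temperature shift of at least 10% of the positive control shift, at one fixed dose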
MPTP counter = Rhodamine 123 counter-screen of mitochondrial pore hits | 5,000 tested, 78% active | AID 624504 | shares compounds with MPTP block | inhibition, % at 10 µM | isolated mitochondria, membrane potential, Rhodamine 123 fluorescence; in the data active means inhibition above about 22%;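 further: 0% = DMSO vehicle and 100% = positive control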
MPTP swell DR = MPTP inhibition, dose response swelling confirmation; 780 tested, 58% active; shares compounds with MPTP block; AID 651561; isolated mitochondria swelling, absorbance; IC50, µM; in the data active means IC50 below about 20 µM
MPTP counter DR = MPTP inhibitor counter-screen activity, dose response. IC50, µM. isolated mitochondria counterscreen, fluorescence read-out. AID 651564. shares compounds with MPTP block. 780 tested, 49% active; in the data active means IC50 below about 80 µM
* marks the source's active call; other numbers are inactive results; ? = inconclusive; . = no result shown; ! = not active in a repeat.

SMILES	Mdm2 MdmX PPI	SKKanGAS inh	Beta apoptosis	MPTP block	CSC inhib	GRIN3A LBD mod	MPTP counter	others
Cc1ccc(NC(=O)C(C)c2ccc([N+](=O)[O-])cc2)cc1Cl (centres undefined)	-6.0	-5.6	4.6	79.9*	15.9	11.8*	87.0*
COc1ccccc1-n1c(SCC(=O)N(C)C)nnc1-c1ccco1	.	.	.	0.7	.	-0.7	.
c1ccc(CNc2ncnc3scc(-c4cccs4)c23)nc1	23.7	-3.3	21.4	72.2*	-13.2	-1.6	57.4*
Cc1ccc(Nc2nc3nonc3[nH]c2=O)cc1C	4.5	26.2	6.5	69.4*	6.6	-6.5	101.7*
O=C(CCCn1cncn1)N1CCCC(Nc2ccc(F)cc2)C1 (centres undefined)	14.9	0.6	-8.1	0.5	-7.2	2.5	.
CC(CC(=O)NCc1ccc(Cl)cc1)c1ccccc1 (centres undefined)	29.7	-1.7	-0.6	-0.8	-10.3	-3.0	.
COC(=O)c1ccc2c(=O)n(-c3ccccc3F)c(=S)[nH]c2c1	-38.7	1.0	-5.3	-0.7	0.2	-3.2	.
C/C=C(\C)CN1CCCC(N(C)CCc2ccc(OC)c(OC)c2)C1 (centres undefined)	-6.4	-1.2	.	0.0	24.1	-0.9	.
CC(=O)Nc1ccc(NC(=O)CCCc2c[nH]c3ccccc23)cc1	-5.0	-21.8	-3.4	-1.1	-16.5	-6.0	.
O=[N+]([O-])c1cccc(/C=C/c2ccncc2)c1	16.6	3.8	0.2	0.5	-3.0	-1.6	.
CC(NC(=O)COC(=O)c1cc(NS(=O)(=O)c2ccc(Cl)c([N+](=O)[O-])c2)ccc1O)C1CC2CCC1C2 (centres undefined)	14.2	15.3	-1.1	61.3*	108.1*	12.7*	66.1*
NC(=O)N/N=C/c1ccc([N+](=O)[O-])o1	31.8	.	-5.0	-1.3	-1.7	-2.2	.
O=C(Cc1ccccc1)NC(NC(=S)Nc1cc(Cl)ccc1Cl)C(Cl)(Cl)Cl (centres undefined)	8.2	32.0	4.0	97.8*	-18.4	16.5*	70.2*
O=C(/C=C/c1cccc([N+](=O)[O-])c1)NCCSCc1ccc(Cl)cc1Cl	-19.5	-15.3	3.4	66.8*	32.0	-23.3	72.5*
CC(C)(C)Nc1nc2nonc2nc1NC(C)(C)C	8.6	1.2	20.1	93.2*	0.5	-2.5	99.1*
CCOc1ccc(NC(=O)Nc2nc(SCC)ns2)cc1	48.2	-2.7	9.9	96.8*	17.5	37.4*	79.4*
O=S(=O)(Nc1nc2ccccc2s1)c1ccc(Cl)s1	26.4	0.5	81.2*	78.2*	51.8	0.3	79.7*
CN(NC(=O)C(=O)NCc1ccco1)C(=O)Nc1ccc(Cl)cc1	.	.	.	85.0*	.	.	109.0*
CCN(CC)c1ccc(/C=C2/C(=O)c3ccc(C(=O)O)cc3C2=O)cc1	.	.	-5.2	71.8*	-3.4	6.8	-34.3
COc1ccc(NC(=O)c2ccc(NS(=O)(=O)c3c(C)noc3C)cc2)cc1OC	-10.3	6.7	-1.6	2.9	8.9	-3.5	.
COc1ccc(NC(=O)Cn2nnc(-c3ccccc3NS(=O)(=O)c3ccccc3)n2)cc1	-2.7	7.9	2.3	77.2*	13.3	17.4*	75.0*
Cc1sc2ncnc(NCCc3ccc(S(N)(=O)=O)cc3)c2c1C	18.6	-2.8	92.9*	86.2*	-2.4	-0.3	105.8*
CC(=O)c1cccc(NS(=O)(=O)c2ccc(N/C=C\C(=O)c3ccc(C)cc3)cc2)c1	41.3	5.2	45.4	106.2*	-6.4	7.4	84.6*
CCN(CC)C(=O)Cn1cnc2sc(C(=O)N3CCN(Cc4ccc5c(c4)OCO5)CC3)c(C)c2c1=O	20.1	8.4	-3.2	-0.2	-8.1	-1.0	.
Cc1ccccc1/C=N/NC(=O)Cc1ccc(Cl)cc1	16.9	-0.7	-1.9	-0.2	-7.2	-1.9	.
SMILES	Mdm2 MdmX PPI	SKKanGAS inh	Beta apoptosis	MPTP block	CSC inhib	GRIN3A LBD mod	MPTP counter	others
O=C(Nc1ccccc1F)Nc1ccccc1F	-47.4	-5.0	11.1	1.3	11.2	-9.8	.
CCC(C)[C@@H](NC(=O)OC(C)(C)C)c1nnc(S(=O)(=O)Cc2cccc(C)c2)o1 (some centres undefined)	.	-16.5	.	90.7*	.	12.2*	-3.8
NC(=O)c1sc2nc(-c3cccnc3)ccc2c1N	-4.4	-0.5	-1.3	1.3	0.1	0.0	.
COc1ccc(-c2noc(CCC(=O)NCCCN3CCN(c4ccccc4F)CC3)n2)cc1	0.4	-9.6	14.8	54.8*	-4.7	-3.6	12.8	MPTP swell DR=8.84*;MPTP counter DR=20.4*
Cc1cccc(C(=O)Nc2ccccc2C(=O)OCC(=O)Nc2ccc(C#N)cc2)c1	1.2	11.5	2.8	77.3*	.	15.1*	62.4*
O=C1CC(c2ccccc2Oc2cccc(Cl)c2)C(n2cncn2)C(=O)C1C1NCCc2ccccc21 (centres undefined)	20.5	27.8	-6.3	1.9	5.3	1.1	.
OCCN1CCN(CC/C=C2/c3ccccc3Sc3ccc(C(F)(F)F)cc32)CC1	37.5	5.4	6.5	90.7*	50.8	-1.7	-12.7
COC(=O)C1CCN(C(=O)C2CCC(=O)N(CCc3cccc(F)c3)C2)CC1 (centres undefined)	-18.7	-4.2	-1.5	0.3	-2.5	1.5	.
O=C1/C(=C/c2ccccn2)SC(=S)N1Cc1ccccc1	17.5	10.7	0.0	2.3	16.8	-1.6	.
COc1ccc2sc(N(CCCN(C)C)C(=O)c3ccc(C(=O)c4ccccc4)cc3)nc2c1	26.5	-5.2	.	79.6*	17.6	1.6	-8.7	MPTP swell DR=13.9*;MPTP counter DR=64*
COc1ccccc1NC(=O)C(C)OC(=O)CCSc1ccc(F)cc1 (centres undefined)	22.1	-0.5	-3.7	0.7	-14.5	2.8	.
CCOC(=O)CSc1nc2sc(C)c(C)c2c(=O)[nH]1	20.2	3.5	1.0	-0.7	.	0.3	.
O=C(Nc1ccc(OC(F)F)c(Cl)c1)Nc1ccc2c(c1)OCO2	40.0	-4.2	9.4	92.0*	97.5*	35.2*	88.2*
CC(=O)NC(CCS(C)(=O)=O)C(=O)Nc1cc(Cl)ccc1Cl (centres undefined)	-2.6	0.9	0.1	-2.2	-12.7	0.2	.
COc1ccc(CN2CCN(CCCCOc3ccc(Cl)cc3)CC2)c(OC)c1OC	14.4	-24.3	29.6	66.3*	11.2	-1.0	28.9*
CCC(NC(=O)c1ccc2nc(Cc3ccc(OC)cc3)oc2c1)c1ccncc1 (centres undefined)	9.4	-1.9	50.1	65.5*	-7.5	0.2	75.8*
COc1ccc(-c2c(C(F)(F)F)[nH]n3c(=O)cc(-c4ccccc4)nc23)cc1	27.6	56.0*	-4.4	81.9*	91.8*	-2.1	41.9*
CC(=O)Oc1ccc(-c2csc(Nc3ccc(S(N)(=O)=O)cc3)n2)cc1	28.8	-10.5	8.1	1.7	-4.4	2.7	.
c1coc(CN(Cc2ccco2)c2ncnc3c2oc2ccccc23)c1	39.2	?	.	83.4*	33.6	-0.3	66.6*
CCOC(=O)c1sc(NC(=O)CSc2n[nH]c(-c3ccncc3)n2)c(C#N)c1C	7.1	12.7	7.8	77.2*	0.5	-3.7	79.9*
